Data taken from PubChem BioAssay AID488841 (Sanford-Burnham Center for Chemical Genomics, 2010).
Out of some 1,400 compounds screened, about 380 (27%) were called active. The list shows a part of the results. A number with no mark means an inactive call.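 Rule for the calls: active = mean inhibition above 50% across duplicate retests at 10 µM; inactive = the rest.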

assay: inhibition of NALP1/ASC/caspase-1 reporter signal in yeast, confirmation, NALP1 inhibitor project, S. cerevisiae, luminescence, single concentration (AID 488841);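 note: plate controls were DMSO in galactose medium for no effect and cells in plain SD medium for full effect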; details: S. cerevisiae NALP1/ASC/Caspase-1 reporter, beta-gal luminescence; at 10 µM; active compounds read high

Row | Structure (SMILES) | inhibition
1 | Cc1ccc(-c2csc(NC(=O)c3ccc(F)cc3)c2C(=O)O)cc1 | 89.8% (active)
2 | CCOc1ccccc1NC(=O)/C=C/C(N)=O | 59.6% (active)
3 | COc1ccc(/C=N/N2CCOCC2)cc1COc1ccc(Cl)cc1 | 51.8% (active)
4 | CNC(CC(=O)c1ccc([N+](=O)[O-])cc1)C(Cl)(Cl)Cl (stereo not given) | 47.5%
5 | COc1ccccc1N1CCN(C(=O)CSc2ncnc3scc(-c4ccccc4)c23)CC1 | 47.8%
6 | Cc1cccc(C(=O)NCc2ccc(S(N)(=O)=O)cc2)c1[N+](=O)[O-] | 36.4%
7 | O=C(c1cccc(F)c1)N1CCN(c2cc(N3CCCCC3)c(F)cc2[N+](=O)[O-])CC1 | 46.2%
8 | CC(C)CN=Cc1c(O)c([N+](=O)[O-])cc2oc3c(c12)CCCC3 | 35.5%
9 | CCOC(=O)c1ccccc1NC(=O)COc1cc(=O)n(CC)c2ccccc12 | 8%
10 | COc1cccc(NC2=C(Cl)C(=O)OC2OC(=O)c2ccco2)c1 (stereo not given) | 29.2%
11 | CCn1c(C(=O)N2CCc3ccccc3C2)cc2oc3ccccc3c21 | 32.4%
12 | Oc1c(I)cc(Cl)c2cccnc12 | 56.2% (active)
13 | O=C1Cc2ccccc2C(=O)N1OCc1ccc(Cl)cc1Cl | 26.8%
14 | CCCNC(=O)c1nnsc1S(=O)c1ccc(Cl)cc1 (stereo not given) | 99.3% (active)
15 | COc1ccc2[nH]c3c(C)c4ccncc4c(C)c3c2c1 | 94.5% (active)
16 | Cc1sc(N)nc1-c1ccc(Oc2ccccc2)cc1 | 61.1% (active)
17 | Cc1ccc(F)cc1NCC(=O)Nc1ccc(Br)cc1 | 47.6%
18 | O=C1C=CC(=O)N1c1ccc(OC(F)F)cc1 | 59.8% (active)
19 | O=C(N/N=C/c1ccncc1)c1cc2ccccc2o1 | 47.5%
20 | COc1ccc(NC(=O)c2ccc(C)cc2)c(OC)c1 | 37.7%
21 | O=C(NC(=O)N1CCN(c2ccc(F)cc2)CC1)c1ccccc1 | 32.6%
22 | O=[N+]([O-])c1ccc(-n2nnnc2-c2ccccc2)cc1 | 0.15%
23 | Cc1occc1C(=O)Nc1c(F)c(F)c(F)c(F)c1F | 25.9%
24 | Nc1nc2ccc(Oc3ccccc3)cc2s1 | 88.2% (active)
25 | CC1=NNC(=O)/C1=C\c1cn(-c2ccccc2)nc1-c1cccs1 | 62.4% (active)
26 | CCc1cccc2c(C(=O)COC(=O)c3ccc([N+](=O)[O-])s3)c[nH]c12 | 91.5% (active)
27 | Cc1cc(N/N=C/c2ccc(Cl)cc2)nc(NCc2ccccc2)n1 | 33.7%

Row | Structure (SMILES) | inhibition
28 | CCOc1ccc(/C=C/C(=O)c2ccccc2)cc1OC | 53.2% (active)
29 | c1ccc(CC2CCN(c3nnnn3-c3ccccc3)CC2)cc1 | 26.4%
30 | Cc1ccc2c(c1)c1c3n2CCCNC3CCC1 (stereo not given) | 43.8%
31 | O=c1c2c(C(F)(F)F)cc(C(F)(F)F)nc2[nH]n1-c1ccccc1 | 37.9%
32 | N=c1ccn(Cc2ccc(Cl)cc2Cl)cc1 | 35.2%
33 | Cc1c(-c2nc(N)nc(Nc3ccccc3)n2)oc2ccccc12 | 37.3%
34 | CCOc1nc(N2CCOCC2)nc(N2CCOCC2)n1 | 29.6%
35 | O=C(CON=C1c2ccccc2-c2ccccc21)NC12CC3CC(CC(C3)C1)C2 | 30.6%
36 | CCOC(=O)C(=O)C1=C(N2CCOCC2)/C(=C\c2ccc(F)cc2)CC1 | 33.4%
37 | CCOc1ccc(NC(=O)CSc2nnc(C)n2Cc2ccccc2)cc1 | 26.8%
38 | Nc1nc(-c2ccc(Oc3ccccc3)cc2)cs1 | 98.5% (active)
39 | Cc1cccc(C)c1OCCNC(=O)CCC(=O)c1ccccc1 | 33.9%
40 | CC(C)(C)c1cc(C(=O)O)n[nH]1 | -1.95%
41 | CCOc1ccc(OCCSc2nc3ccccc3o2)cc1 | 42.4%
42 | CCCCNC(=O)Nc1nnc(-c2ccc(Cl)cc2)o1 | 44.9%
43 | Cc1cc(C)cc(C(=O)OCC(=O)NCCNC(=O)COC(=O)c2cc(C)cc(C)c2)c1 | 31.4%
44 | CC(NCCC(c1ccccc1)c1ccccc1)c1ccccc1 (stereo not given) | 50.5% (active)
45 | Cc1cc(C)c(NC(=O)/C(=C/c2ccccc2)c2ccccc2)c(C)c1 | 31.8%
46 | C=CCc1cc(Cl)ccc1OCCNCCCOC | 45.8%
47 | NC(=O)c1ncc(C(F)(F)F)cc1Oc1ccc(C(F)(F)F)cc1 | 28.9%
48 | Cc1[nH]n(-c2ccccc2)c(=O)c1C(C[N+](=O)[O-])c1ccc(Br)cc1 (stereo not given) | 66.2% (active)
49 | CCn1ncc([N+](=O)[O-])c1C(=O)Nc1ccc(C(=O)N2CCCCC2)cc1 | 32.5%
50 | Cc1nc(/N=C(\N)NC(=O)N2c3ccccc3Sc3ccccc32)nc2ccccc12 | 44.3%
51 | NCCS | 55.1% (active)
52 | COc1ccc(/C=C2\COc3ccccc3C2=O)cc1OC | 72.8% (active)
53 | CSCc1ccc(C(=O)Nc2cc(C)cc(C)c2)cc1 | 76% (active)
54 | COC(=O)c1ccccc1NC(=O)CN1CCC(n2nnc3cc(F)ccc32)CC1 | 24.9%

Row | Structure (SMILES) | inhibition
55 | COc1ccc(OCCCC(=O)Oc2ccc(OC)cc2)cc1 | 42.6%
56 | CS(=O)(=O)c1nc(-c2ccco2)cc(C(F)(F)F)n1 | 81.3% (active)
57 | CCOC(=O)c1c(C)c(C(=O)NCCCOC(C)C)c(C)n1C | 26.2%
58 | COC1=C(Nc2ccccc2)C(=O)c2ccccc2C1=O | 17.4%
59 | Cc1cc(C(=O)COC(=O)c2ccc[nH]c2=O)c(C)n1-c1ccccc1 | 58.6% (active)
60 | C1=CC2CC1CC2CN1CCN(Cc2ccccc2)CC1 (stereo not given) | 46.4%
61 | Cc1cccnc1NC(=O)c1ccccc1NC(=O)C(C)(C)C | 36.7%
62 | O=C(N1CCN(c2ccccn2)CC1)C(Cl)(Cl)Cl | 60.1% (active)
63 | O=C(COc1ccc(Cl)cc1)Nc1ccc2c(c1)CCC2 | 39.6%
64 | O=C(NC(=S)Nc1cccnc1)c1cc2ccccc2o1 | 55.4% (active)
65 | CN(C)CCCN(C(=O)c1sc2ccccc2c1Cl)c1nc2ccc(F)cc2s1 | 45.3%
66 | COc1ccc(C(=O)c2c(C(F)(F)F)oc3c2C(=O)c2ccccc2C3=O)cc1 | 22.6%
67 | CCN(CC1COc2ccccc2O1)S(=O)(=O)c1ccc(C)cc1 (stereo not given) | 39.2%
68 | Cc1ccc(C(=O)/C=C/c2cn(CC(O)CN3CCOCC3)c3ccccc23)cc1 (stereo not given) | 39.7%
69 | CCN(CC)CCCOc1ccc(Cl)c(Cl)c1 | 44.2%
70 | COc1ccc(-c2noc(CCC(=O)N3CCC(C)CC3)n2)cc1 | 48%
71 | Cc1ccc2cc3cc(C(=O)NCCCN4CCc5ccccc5C4)oc3nc2c1 | 30.9%
72 | Cn1ncc(S(=O)(=O)Cc2ccccc2)c(Cl)c1=O | 21.1%
73 | CCN1CCN(Cc2cccc(Oc3ccccc3)c2)CC1 | 34.3%
74 | CCc1ccc(C(=O)NC(CC(C)C)C(=O)O)cc1 (stereo not given) | 24.6%
75 | COc1ccccc1C(=O)Nc1ccc(OCc2nnc3c4ccccc4c(C)nn23)cc1 | 36.5%
76 | N#C/C(=C/c1cccs1)c1nc2ccccc2[nH]1 | 89% (active)
77 | Cc1ccc(S(=O)(=O)c2nc(Nc3ccccc3)sc2Cl)cc1 | 55.3% (active)
78 | Cc1ccc(N2C(=O)c3ccc(C(=O)O)cc3C2=O)cc1C | 28.4%
79 | CCSc1ncc(/C=N/Nc2ccccc2)n1C | 68.9% (active)
80 | COC(=O)C1(C(C[N+](=O)[O-])c2ccc(C)cc2)C(=O)NCC1c1ccco1 (stereo not given) | 29.4%
81 | COc1cc(S(=O)(=O)NCc2cccnc2)ccc1F | 27.6%

Row | Structure (SMILES) | inhibition
82 | Cn1cccc1/C=N/N1CCN(Cc2ccc(Cl)cc2)CC1 | 31.7%
83 | OC(COCc1ccc2c(c1)OCO2)CN1CCN(Cc2ccccc2)CC1 (stereo not given) | 32%
84 | c1ccc(-c2noc(-c3ccccc3-c3ccccc3)n2)cc1 | 23.8%
85 | C=CCc1cccc(/C=N/c2nc3ccccc3n2CC)c1O | 15.8%
86 | CCOC(=O)c1c(O)c2cc(Cl)ccc2n(CC)c1=O | 40.1%
87 | O=C1O/C(=C/c2ccccc2)c2ccccc21 | 73.8% (active)
88 | CCC(Cc1ccccc1)NC(=O)C1CCN(S(=O)(=O)c2c(C)noc2C)CC1 (stereo not given) | 26.1%
89 | CCC(C)c1ccc(OCCn2ccnc2)cc1 (stereo not given) | 58.6% (active)
90 | N#CCc1c(C#N)c(N)nc(N2CCN(Cc3ccc4c(c3)OCO4)CC2)c1C#N | 27.2%
91 | Cc1cc(C=C2C(=O)c3ccccc3C2=O)c(C)n1C | 39%
92 | CCn1ncc(C(=O)Nc2cccc(Cl)c2)c1C | 53.8% (active)
93 | O=C(CCl)NC(=O)NC12CC3CC(CC(C3)C1)C2 | 32.7%
94 | O=C(COC(=O)C1(c2ccccc2F)CCCC1)N1CCOCC1 | 17.6%
95 | O=C(/C=N/O)Nc1cccnc1 | 19.7%
96 | COc1ccc(-c2csc3ncnc(Oc4cccc5ccc(C)nc45)c23)cc1 | 67.6% (active)
97 | Cc1ccc2cc(CN(Cc3ccco3)C(=O)NC3CCCCC3)c(=O)[nH]c2c1C | 18.7%
98 | COc1ccccc1N1CCN(CCCCCCOc2ccc(F)cc2)CC1 | 63.4% (active)
99 | Cc1cc2ccccc2n1CCNCc1c(C(=O)N2CCOCC2)nc2ccccn12 | 28.2%
100 | CC1CCCC/C1=N\Nc1ccc(S(N)(=O)=O)cc1[N+](=O)[O-] (stereo not given) | 30.3%
101 | CC(C)CC(=O)/C(=C\c1ccc(Cl)cc1Cl)n1cncn1 | 100% (active)
102 | COc1ccc(N(C)C2=NS(=O)(=O)c3ccccc32)cc1 | 27.9%
103 | Cc1ccc(N/C=C/C(=O)C(C)(C)C)c(O)c1 | 31.6%
104 | CC(C)(CN1CCN(Cc2ccccc2)CC1)NS(=O)(=O)c1ccc(Cl)cc1 | 42.2%
105 | CCOC(=O)c1c(C)[nH]c(C)c1C(=O)COC(=O)c1cc2ccccc2cc1O | 37.1%
